ssDAF12 agonist = activators of S. stercoralis DAF-12 nuclear receptor | HEK293 ssDAF-12/GRIP1 lit1-tk-luc reporter, luminescence; % of 3 µM dafachronic acid response | activation, % at 6.8 µM | actives 1% (n = 370,000) | AID 652126;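 active = activation above the mean over all tested compounds plus 3 SD, cut at about 0.9% in these data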
esBAF inh = inhibitors of esBAF chromatin remodeling in mouse ES cells. Bmi1-luciferase knock-in reporter, 24 h; 100% = twice the neutral-well signal. reporter increase, % at 12.5 µM. actives 2% (n = 350,000). AID 602393; in the data active = activation above about 40%; inconclusive = no clear call, values can overlap the other calls;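 note: a rise in the Bmi1 reporter signal indicates esBAF inhibition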
Wnt bcat act = activators of Wnt/beta-catenin signaling | Wnt/beta-catenin reporter cell assay, activator, plate reader | activation, % at 9.35 µM | actives 1.2% (n = 300,000) | AID 743398; in the data active = activation above about 30%, passing the limit was not always enough; inconclusive = no clear call, values can overlap the other calls
DAX1 inh = inhibitors of DAX1 repression of SF-1 activated StAR promoter; actives 1.1% (n = 370,000); HEK293T StAR-luciferase reporter, SF-1/DAX-1 repression relief; inhibition, % at 6.8 µM;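 active = inhibition above the mean over all tested compounds plus 3 SD, cut at about 3.6% in these data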;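 note: higher inhibition means more luminescence from relief of DAX-1 repression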
hgDAF-12 ag = hgDAF-12 agonism, primary luciferase screen | HEK293 GAL4-hgDAF12 UAS-luciferase reporter, agonist luminescence; normalized to butyrate control | activation, % at 6.8 µM | actives 1.8% (n = 370,000) | AID 687014;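 active = activation above a cutoff set at the mean of all screened compounds plus 3 SD, cut at about 10% in these data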
hcDAF-12 act = H. contortus DAF-12 activation, primary screen | HEK293 hcDAF-12 lit1-tk-luc reporter, luminescence; 0% DMSO, 100% Δ7-dafachronic acid | activation, % at 6.8 µM | actives 1.4% (n = 370,000) | AID 652067;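 active = activation above the mean of all tested compounds plus 3 SD, cut at about 5.5% in these data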
Hits are given with their value; – = inactive; ? = inconclusive; · = no result given. In the library only some 4.2% were active in any assay of this set; here they are far more common.

SMILES | ssDAF12 agonist | esBAF inh | Wnt bcat act | DAX1 inh | hgDAF-12 ag | hcDAF-12 act
C[C@H](CO)N1C[C@H](C)[C@@H](CN(C)C(=O)c2ccccc2)OCCCC[C@H](C)Oc2ccc(NC(=O)C3CCCCC3)cc2C1=O | · | – | · | · | · | ·
COC(=O)c1ccccc1NC(=O)c1c(Br)cnn1C | – | · | · | – | – | –
Cc1ccc2c(CN3CC(C)CC(C)C3)cc(=O)oc2c1 (stereo not given) | – | – | – | – | – | –
COc1ccccc1CNC(=O)C[C@H]1C[C@@H]2c3cc(N(C)C)ccc3O[C@@H]2[C@H](CO)O1 | · | – | · | · | · | ·
Cc1cccc(NC(=S)Nc2ccccn2)c1 | 1.0 | · | 59.5 | – | – | –
CN(C)C(=O)C[C@H]1C[C@@H]2c3cc(NC(=O)Nc4ccccc4F)ccc3O[C@@H]2[C@H](CO)O1 | · | – | · | · | · | ·
C[C@@H]1CCCCO[C@@H](CN(C)Cc2ccccc2)[C@@H](C)CN([C@H](C)CO)C(=O)c2cc(NC(=O)Nc3ccc(C(F)(F)F)cc3)ccc2O1 | · | – | · | · | · | ·
CCCc1cn(CC[C@H]2CC[C@@H](NC(=O)Cc3cccnc3)[C@@H](CO)O2)nn1 | · | – | · | · | · | ·
CO[C@H](CN(C)C(=O)c1ccccc1F)[C@H](C)CN([C@H](C)CO)S(=O)(=O)c1ccccc1 | · | – | · | · | · | ·
CC(=O)c1sc(NC(=O)c2ccco2)nc1-c1ccccc1 | · | 62 | · | · | · | ·
O=C(Nc1ccc(Oc2ccccc2)nc1)C1CCCCN1Cc1ccc(O)cc1 (stereo not given) | – | – | – | 3.9 | – | –
COCC(=O)N1C[C@H](C)[C@@H](OC)CN(C)C(=O)c2cc(NC(=O)c3cc(C)on3)ccc2OC[C@@H]1C | · | – | · | · | · | ·
O=C(COC(=O)c1ccc(O)cc1O)NC12CC3CC(CC(C3)C1)C2 | – | ? | – | – | – | –
CO[C@@H]1CN(C)C(=O)c2ccc(NC(=O)C3CC3)cc2OC[C@@H](C)N(CC2CCCC2)C[C@@H]1C | · | – | · | · | · | ·
Cc1ccccc1Nc1nc(N)nc(-c2oc3ccccc3c2C)n1 | – | · | 47 | – | – | –
CC(=O)N(C)C[C@H]1Oc2ncc(-c3ccc(C)cc3)cc2C(=O)N([C@@H](C)CO)C[C@@H]1C | · | – | · | · | · | ·
COc1ccc(NC(=O)N(C)C[C@H]2Oc3ccc(NS(C)(=O)=O)cc3C(=O)N([C@@H](C)CO)C[C@@H]2C)cc1 | · | – | · | · | · | ·
C[C@@H]1CCCCO[C@H](CN(C)S(C)(=O)=O)[C@@H](C)CN([C@@H](C)CO)C(=O)c2cc(NC(=O)C3CCCCC3)ccc2O1 | · | – | · | · | · | ·
COC(=O)Cc1ccc(NC(=S)N2CCCC(CO)C2)cc1 (stereo not given) | – | · | – | – | 10 | –
C[C@@H]1CN([C@@H](C)CO)C(=O)CCCn2nncc2CO[C@@H]1CN(C)Cc1cccnc1 | · | – | · | · | · | ·
C=CCn1c(C)cc(C(=O)CSc2nc3ccccc3[nH]2)c1C | – | – | · | – | – | –
C[C@H]1CN([C@@H](C)CO)C(=O)c2cc(NC(=O)CCN3CCOCC3)ccc2O[C@H]1CN(C)Cc1ccc(C(=O)Nc2ccccc2N)cc1 | · | – | · | · | · | ·
COC(=O)c1cn[nH]c1NC(=S)Nc1ccccc1C | – | 67 | – | – | – | –
CC(Sc1ccccn1)C(=O)NC1CCCC1 (stereo not given) | – | – | – | 4.4 | – | –
O=C(c1ccco1)N1CCN(Cc2c(Cl)cccc2Cl)CC1 | – | 59.0 | – | – | – | –
SMILES | ssDAF12 agonist | esBAF inh | Wnt bcat act | DAX1 inh | hgDAF-12 ag | hcDAF-12 act
CCCNC(=O)[C@H]1[C@H](CO)[C@H]2Cn3c(ccc(C4=CCCC4)c3=O)[C@@H]1N2C(=O)CC1CC1 | · | – | · | · | · | ·
O=C1CCC(C(=O)N2CCCCO2)CN1CCc1ccccc1 (stereo not given) | – | 51.1 | – | – | – | –
COc1ccc(C2C(CC(=O)O)=C(Nc3ccccc3)C(=O)N2c2ccccc2)cc1 (stereo not given) | – | 54 | 43 | – | – | –
CC(=O)Nc1ccc(N=Cc2c(O)c3ccccc3oc2=O)cc1 | – | – | – | – | – | –
COc1ccc(NC(=S)NCCSc2ccc(C)cc2)c(OC)c1 | – | · | 61.0 | – | – | –
N#CCC(=O)Nc1ccc(C(=O)OCC(=O)c2ccc3c(c2)OCCO3)cc1 | – | 68 | – | – | – | –
CCN(CC)S(=O)(=O)c1cccc(-c2nc3n(n2)Cc2ccccc2-3)c1 | – | 75.1 | – | – | – | –
CNC(=O)C[C@H]1CC[C@@H]2[C@H](COC[C@@H](O)CN2C(=O)Nc2ccc3c(c2)OCO3)O1 | · | – | · | · | · | ·
